Data published in PubChem BioAssay AID624296 (National Center for Advancing Translational Sciences (NCATS), 2012).
Hit rate of the full screen: of about 350,000 compounds, about 9,900 (2.8%) were called active. Entries that show only a call come without a potency. Not shown: some 15% with an inconclusive outcome. The call rests on the fitted dose curve; in most records, active means well fitted activation curve with a large enough effect; inconclusive means small, poorly fitted or top-dose-only effect; inactive means no such curve, though single readings can be large or run the other way. The full list was thinned out, with actives kept by preference.

test: A quantitative high throughput screen for small molecules that induce DNA re-replication in MCF 10a normal breast cells.; further: nearly all actives have a fitted effect of over 50% in size; details: MCF 10A DNA re-replication, Hoechst nuclear intensity, 48 h; series mostly up to 46.1 µM
Potency means the concentration at half of the fitted maximal effect.

Row | Structure (SMILES) | Potency | activity, positive = re-replication
1 | COc1ccc(CCNC(=O)Cc2ccc(C)cc2)cc1OC | inactive | –
2 | O=c1ccc(S(=O)(=O)N2CCCC2)cn1Cc1nc(-c2ccccc2)no1 | inactive | –
3 | COc1ccc(OC)c(/C=C/C(=O)OCC(=O)Nc2ccc3c(c2)OCCO3)c1 | 20.6 µM (active) | –
4 | O=C(OCc1ccc(-c2ccccc2)cc1)c1cccc(O)c1 | 20.6 µM (active) | –
5 | CN(CC(=O)Nc1ccc(OC(F)F)cc1)S(=O)(=O)/C=C/c1ccccc1 | inactive | –
6 | COc1ccc(-c2sc3ccc(OC)cc3c2C#Cc2ccccn2)cc1 | 18.4 µM (active) | –
7 | CCC(=O)N(Cc1cc2cc(OC)ccc2[nH]c1=O)c1ccccc1C | inactive | –
8 | Cc1nc(N2CCOCC2)sc1C(=O)NN | inactive | –
9 | CC1(C)CC(=O)C=C(c2ccc3ncccc3c2)C1 | inactive | –
10 | O=C(/C=C/c1ccc(Cl)c([N+](=O)[O-])c1)c1cccnc1 | 5.17 µM (active) | –
11 | O=C(OCc1cc(=O)n2ccsc2n1)C1(c2ccc(Cl)cc2)CC1 | inactive | –
12 | C=CCNC(=O)c1csc(-c2ccccc2)n1 | inactive | –
13 | O=C(c1cn(-c2ccccc2)nc1-c1cccnc1)N1CCN(S(=O)(=O)c2ccccc2F)CC1 | inactive | –
14 | CCOc1ccc(N2C(=O)CC(N(CCc3ccc(OC)c(OC)c3)C(=S)Nc3ccccc3)C2=O)cc1 (stereo not given) | 23.1 µM (active) | –
15 | Cc1ccc(/C=N/NC(=O)c2sccc2OCc2ccc(F)cc2)cc1 | 6.51 µM (active) | –
16 | C/C(CC(=O)Nc1ccc(N(C)C)cc1)=N\NC(=O)c1ccccc1F | inactive | –
17 | Cc1ccc(S(=O)(=O)N2C3C=CC(C3)C2C(=O)O)cc1 (stereo not given) | inactive | –
18 | CC(=O)OCC1(O)CC23CCC4c5ccoc5CCC4(C)C2CCC1C3 (stereo not given) | inactive | –
19 | Cc1cc(C)nc(SCC(=O)c2ccc(Cl)cc2)n1 | inactive | –
20 | CC(=O)Nc1ccc(C(=O)N(C2=NC(C)CS2)c2ccc(Cl)cc2)cc1 (stereo not given) | 5.17 µM (active) | –
21 | COC(=O)c1sc(NC(=O)COC(=O)C2CCC2)c(C(=O)OC)c1C | inactive | –
22 | Cc1nn(-c2ccccc2)c(C)c1/C=C/C(=O)OC(C)C(N)=O (stereo not given) | inactive | –

Row | Structure (SMILES) | Potency | activity, positive = re-replication
23 | COc1cccc(C(=O)NNC(=O)/C=C/c2ccccc2)c1 | inactive | –
24 | O=C(CSc1ccccc1)Nc1cccc(S(=O)(=O)N2CCCCC2)c1 | inactive | –
25 | O=C(Nc1cccc(C(F)(F)F)c1)c1cc(Br)cc(Br)c1O | 4.73 µM (active) | –
26 | Cn1c(=O)c2c(nc(SCC(=O)Nc3ccccc3N3CCCCC3)n2C)n(C)c1=O | inactive | –
27 | CCCCNS(=O)(=O)CCNCc1ccccc1OC | inactive | –
28 | Cc1cc(C)cc(OCc2nnc(SCC(=O)Nc3ccccc3)o2)c1 | – | -182% [at 0.0737 µM] (inactive)
29 | COc1cc(OC)c(C(=O)Nc2ccccc2-c2ccccc2)cc1OC | 18.4 µM (active) | –
30 | CC(Sc1nnc(C2CC2)n1C1CC1)C(=O)Nc1ccc(C(N)=O)cc1 (stereo not given) | inactive | –
31 | COc1cccc(C(=O)Nc2nc3ccc(S(C)(=O)=O)cc3s2)c1 | inactive | –
32 | CCN(C(=O)COC(=O)c1ccccc1O)c1cccc2ccccc12 | inactive | –
33 | OCCCNc1nc(-c2ccccc2)c2cc(Cl)ccc2n1 | 8.2 µM (active) | –
34 | Cc1cc(NC(=O)c2cc3ccccc3o2)no1 | inactive | –
35 | Cc1ccccc1N1CCN(C(=O)c2cccnc2)CC1 | inactive | –
36 | CCOc1ccc(C(=O)Nc2cc(OC)ccc2OC)cc1 | inactive | –
37 | Cc1ccc(-n2nc3ccc(NC(=O)/C=C/c4ccco4)cc3n2)cc1C | 8.2 µM (active) | –
38 | CCC1=Nc2cc(C(=O)NCCN3CCCC3)ccc2Sc2ccc(C)cc21 | inactive | –
39 | CC(=O)NC(=O)c1ccccc1O | inactive | –
40 | C=CC[C@@H](CC(=O)N[C@H](CO)Cc1ccccc1)C(=O)N[C@H](C)COC(=O)[C@@H](CC=C)Cc1ccc(F)cc1 | inactive | –
41 | COc1cc(OC)cc(C(=O)N[C@H](C(=O)NNC(=O)c2ccc(Br)cc2)C(C)C)c1 | inactive | –
42 | O=C(Nc1cc(S(=O)(=O)N2CCOCC2)ccc1N1CCOCC1)c1c(F)cccc1Cl | inactive | –
43 | COc1ccc(/C=C/C(=O)OCC(=O)NC2CCCCCC2)cc1OC | inactive | –
44 | CC(C)OC(=O)c1ccc(NCc2cc(O)ccc2O)cc1Cl | 1.64 µM (active) | –

Row | Structure (SMILES) | Potency | activity, positive = re-replication
45 | Cc1ccsc1C(=O)NNC(=O)COc1ccc(Br)cc1 | inactive | –
46 | c1csc(-c2nc(-c3ccncc3)no2)c1 | inactive | –
47 | O=C(CN1CCC(O)(c2ccccc2)CC1)Nc1ccc2c(c1)OCCO2 | inactive | –
48 | O=C(NCc1cccnc1)c1cccnc1Sc1ccc(Cl)cc1 | inactive | –
49 | Cc1ccc(C(=O)NCCNC(=O)c2ccccc2)cc1 | inactive | –
50 | COc1cccc(NC(=O)CN(C)C(=O)CSC(=S)N2CCCC2)c1 | inactive | –
51 | Cc1ccc(NNC(=O)c2c(F)cccc2Cl)cc1Cl | inactive | –
52 | CN(Cc1ccccc1)C(=O)COC(=O)/C=C/c1ccc2c(c1)OCO2 | inactive | –
53 | O=C(CSc1ncn[nH]1)Nc1ccc(Br)cc1Br | inactive | –
54 | CCc1sc(C(=O)N2CCN(CC(=O)Nc3cccc(F)c3)CC2)cc1C | inactive | –
55 | O=C(c1ccccc1)c1ccc(OCC(O)CN2CCCC2)cc1 (stereo not given) | inactive | –
56 | NC1=NOC(=O)C1C1CCCCC1 (stereo not given) | inactive | –
57 | CCC(=O)Nc1ccc2nn(-c3ccc(F)cc3)nc2c1 | inactive | –
58 | CC(C)c1nc2ccc(C(=O)O)cc2[nH]1 | 11.6 µM (active) | –
59 | Cc1ccc(-c2cc(=O)c3ccc(F)cc3[nH]2)cc1 | inactive | –
60 | CN1CCN(c2ccc(NC(=O)c3cc(Cl)c4c(c3)OCCO4)cc2)CC1 | inactive | –
61 | O=C(COC(=O)c1ccc(Br)o1)NC12CC3CC(CC(C3)C1)C2 | inactive | –
62 | C=CCSc1nc2ccccc2[nH]1 | inactive | –
63 | CCOC(=O)CC(=O)CSc1nc(-c2ccccc2)cc(-c2ccc(Cl)cc2)c1C#N | 11.6 µM (active) | –
64 | O=C(Nc1ccccc1-c1ccccc1)c1cccs1 | inactive | –
65 | COc1cccc2oc(CCc3ccccc3)cc(=O)c12 | inactive | –
